These results are taken from article PMC4336329 (PLoS ONE, 2015).

Among all 310,000 compounds or so, about 14,000 (4.5%) showed an effect of 50% or more. The effect is printed as a negative number. The list comes from a sample in which strong results are over-represented; it also holds similar structures and randomly drawn compounds.
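Note: peak tail current of the secondary pulse compared with the same well before compound.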

For the experiment, the target named is human ether-à-go-go-related gene (hERG) potassium channel (human, UniProt Q12809). Put plainly: primary screen, population patch clamp on CHO cells stably expressing hERG; higher = less effect of the substance.
Chain of human ether-à-go-go-related gene (hERG) potassium channel (Q12809 whole entry, looked up): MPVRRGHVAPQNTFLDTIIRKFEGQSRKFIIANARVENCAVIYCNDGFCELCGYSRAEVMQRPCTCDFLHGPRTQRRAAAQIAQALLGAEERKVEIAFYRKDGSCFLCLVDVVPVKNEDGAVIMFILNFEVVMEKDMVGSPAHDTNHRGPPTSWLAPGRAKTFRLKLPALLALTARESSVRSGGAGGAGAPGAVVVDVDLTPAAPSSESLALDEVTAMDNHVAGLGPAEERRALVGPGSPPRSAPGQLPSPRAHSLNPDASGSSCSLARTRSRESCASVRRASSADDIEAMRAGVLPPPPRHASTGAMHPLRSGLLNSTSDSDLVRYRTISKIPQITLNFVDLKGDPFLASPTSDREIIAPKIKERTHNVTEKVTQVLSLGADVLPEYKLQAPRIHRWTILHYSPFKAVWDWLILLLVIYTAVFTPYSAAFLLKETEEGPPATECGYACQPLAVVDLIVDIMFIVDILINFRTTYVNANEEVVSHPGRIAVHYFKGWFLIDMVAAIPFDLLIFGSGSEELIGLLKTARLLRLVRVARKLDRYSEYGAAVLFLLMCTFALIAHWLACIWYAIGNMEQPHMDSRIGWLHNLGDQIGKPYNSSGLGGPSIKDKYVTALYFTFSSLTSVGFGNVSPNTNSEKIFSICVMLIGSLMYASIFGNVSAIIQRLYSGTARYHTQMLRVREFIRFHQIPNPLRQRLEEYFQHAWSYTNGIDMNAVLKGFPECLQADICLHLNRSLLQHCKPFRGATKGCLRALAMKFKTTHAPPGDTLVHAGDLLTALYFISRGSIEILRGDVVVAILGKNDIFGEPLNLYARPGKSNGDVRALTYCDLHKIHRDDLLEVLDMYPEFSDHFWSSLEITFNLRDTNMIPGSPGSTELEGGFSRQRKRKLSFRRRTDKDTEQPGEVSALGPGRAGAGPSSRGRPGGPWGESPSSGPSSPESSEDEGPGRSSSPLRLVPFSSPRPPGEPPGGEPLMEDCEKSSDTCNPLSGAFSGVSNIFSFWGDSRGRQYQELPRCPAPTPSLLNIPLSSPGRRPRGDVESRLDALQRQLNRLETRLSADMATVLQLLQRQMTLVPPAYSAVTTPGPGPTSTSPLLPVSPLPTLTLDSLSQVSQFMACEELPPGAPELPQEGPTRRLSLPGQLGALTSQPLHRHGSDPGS
On to `Cc1ccc(OCCCn2ccnc2)c([N+](=O)[O-])c1`, for which the “hERG current change (%, negative = inhibition) at 10uM” value came to -34.4%. With `COc1ccc(CCNC(=O)C2CCC(=O)N(C3CCCCCC3)C2)cc1` (stereo not drawn), the “hERG current change (%, negative = inhibition) at 10uM” value is 8.9%. For `CCCC(c1nnnn1CC1CCCO1)N1CCN(c2ccccc2)CC1.Cl` (stereo not drawn) the value was -4.74%. Regarding `COc1ccc(OC)c(CN2CCC(Cc3ccccc3)CC2)c1.O=C(O)C(=O)O`, the “hERG current change (%, negative = inhibition) at 10uM” value is reported as -69.4%. For `CCOc1ccc(NC(=O)CCC(=O)OC)cc1` the value was -1.95%; for `O=C(NCc1ccco1)c1ccc2c(=O)n(Cc3ccco3)c(SCC(=O)N3CCCC3)nc2c1`, -76.4%; for `Cc1cn(C2C=CC(CO)O2)c(=O)[nH]c1=O` (stereo not drawn), 4.79%.

Regarding `Cn1cccc1-c1cc(C(=O)N/N=C/c2cccc(O)c2)[nH]n1`, the “hERG current change (%, negative = inhibition) at 10uM” value is reported as -7.31%.

In the case of `Cc1c(NC(=O)C2(C)CCCCC2)c(=O)n(-c2ccccc2)n1C`, the “hERG current change (%, negative = inhibition) at 10uM” value was 6.22%. Turning to `Cl.OC1(CN2CCOCC2)C2CC3CC(C2)CC1C3` (stereo not drawn), the “hERG current change (%, negative = inhibition) at 10uM” value was 11%.

Turning to `CO/N=C/c1ccc(Oc2ccc(C)cc2)c([N+](=O)[O-])c1`, the “hERG current change (%, negative = inhibition) at 10uM” value was 12.1%. Next, `CC/C(=N/NC(=O)CCC(=O)Nc1ccccc1OC)c1ccccc1`: -1.67%; `CCOCCCNC(=S)N(Cc1ccccc1)Cc1nc2ccccc2c(=O)[nH]1`: -22.3%; `CN(C)C(=O)N1CCCC(C(=O)NCc2cccs2)C1` (stereo not drawn): 1.62%. For `O=C(NC(=S)NCc1ccccc1)c1ccc2c(c1)OCO2` the value was -8.81%; for `CC(NC(=O)OCc1ccccc1)c1ccccc1` (stereo not drawn), -22.9%; for `O=C(/C=C/c1ccco1)N/C(=C\c1ccco1)C(=O)NCCc1nc2ccccc2[nH]1`, -22.6%. For `O=c1cc(-c2ccccc2)nc(N2CCCCC2)[nH]1` the value was -13.7%; for `Cc1cccc(NC(=O)c2cc([N+](=O)[O-])ccc2NCC2CCCO2)n1` (stereo not drawn), -80.9%; for `CCC1CCCCN1CCCNC(=O)CN1C(=O)CSc2ccc(S(=O)(=O)N3CCC(C)CC3)cc21` (stereo not drawn), -9.76%.

As to `C=CCN1C(=O)NC(=O)/C(=C/c2cc3c4c(c2)CCCN4CCC3)C1=O`, the “hERG current change (%, negative = inhibition) at 10uM” value was -10.2%. `C/C(N)=C(/C#N)C(=O)COC(=O)[C@@H](NC(=O)c1ccccc1Cl)C(C)C`: the “hERG current change (%, negative = inhibition) at 10uM” value was 4.16%.

Turning to `Cc1onc(-c2ccccc2Cl)c1-c1nc(-c2ccncc2)no1`, the “hERG current change (%, negative = inhibition) at 10uM” value was -10.9%. `Cc1ccc(C)c(NC(=O)c2cc(S(=O)(=O)N3CCCCC3)ccc2N2CCOCC2)c1`: the “hERG current change (%, negative = inhibition) at 10uM” value was -62.7%. For `NC(=O)C1CCN(CCC(=O)Nc2cccc(Cl)c2)CC1` the value was 0.151%.

Take `O=C(CCN1CCCCO1)N1CCCC(Nc2cccc(F)c2)C1` (stereo not drawn): the “hERG current change (%, negative = inhibition) at 10uM” value is reported as 14%.

With `COc1ccc(CNc2oc(C)nc2C#N)cc1`, the “hERG current change (%, negative = inhibition) at 10uM” value was -1.09%. Turning to `CCOC(=O)c1c(NC(=O)c2ccc(Cl)cc2)csc1C`, the “hERG current change (%, negative = inhibition) at 10uM” value amounted to -0.689%.

Regarding `Cc1ccc(NC(=O)C2CCN(S(=O)(=O)c3ccc4c(c3)NC(=O)C(C)S4)CC2)c(C)c1` (stereo not drawn), the “hERG current change (%, negative = inhibition) at 10uM” value was -3.06%. With `CCn1c(Cc2ccccc2)nnc1SCC(=O)OC(C)C`, the “hERG current change (%, negative = inhibition) at 10uM” value came out at 0.117%. In the case of `CCN(CC)c1cc(C)c2cc(NC(=O)c3ccc(Br)o3)ccc2n1`, the “hERG current change (%, negative = inhibition) at 10uM” value was -76.1%. As to `O=C(O)c1ccc(NC(CSCc2ccc(F)cc2)C(=O)O)c([N+](=O)[O-])c1` (stereo not drawn), the “hERG current change (%, negative = inhibition) at 10uM” value was 2.41%. In the case of `O=C(NCCN1CCOCC1)c1ccc(Cl)cc1`, the “hERG current change (%, negative = inhibition) at 10uM” value worked out at 16%. Next, `COc1cccc(C(=O)N/N=C(/c2ccccc2)c2ccccn2)c1`: 6.88%. Turning to `CCCc1nc2oc3cc(OC)ccc3c(=O)c2c(=O)n1CCc1ccccc1`, the “hERG current change (%, negative = inhibition) at 10uM” value is reported as -38.3%. For `O=C(CN1CCN(c2ccccn2)CC1)Nc1ccccc1Br` the value was -31.6%. Turning to `COc1cc2c(cc1OC)CN(C(=O)c1cccc(S(=O)(=O)N(C)C)c1)CC2`, the “hERG current change (%, negative = inhibition) at 10uM” value is 6.05%. For `CC(=O)Nc1nc2ccc(S(=O)(=O)N3CCCCC3)cc2s1` the value was 11.4%; for `CNC(=O)NC(=O)COC(=O)CCCOc1ccc(OC)cc1`, 20.5%; for `CCN(CC)CCCN(Cc1cc2cc(OC)ccc2[nH]c1=O)C(=O)Nc1ccccc1`, -55.3%.

Take `CC/C(CC(c1ccccc1)c1c(O)c2ccccc2oc1=O)=N\NC(N)=S` (stereo not drawn): the “hERG current change (%, negative = inhibition) at 10uM” value was 2.2%. Next, `O=C(/C=C/c1ccccc1)OCC(=O)N1CCCC1`: 0.185%; `COc1ccc(-c2nc3cnccn3c2Nc2ccc3c(c2)OCO3)cc1`: -52.7%; `COc1cccc(CNCCc2ccccc2)c1OC.Cl`: 5.21%. Consider `CCCCN1C[C@H](Cc2ccccc2)[C@@H](CC(=O)NCc2ccc(OC)cc2)C1=O`, for which the “hERG current change (%, negative = inhibition) at 10uM” value is given as -61.8%. For `CCN1CCCC1CN(Cc1cc2ccc(C)cc2[nH]c1=O)C(=S)Nc1ccc(F)cc1` (stereo not drawn) the value was -78.5%. For `CC1CCCCC1NC(=O)c1cc2c(=O)n3ccccc3nc2n1C` (stereo not drawn), the “hERG current change (%, negative = inhibition) at 10uM” value is given as 4.32%. For `CC(NS(C)(=O)=O)C(c1cccs1)N1CCN(c2ccccc2F)CC1` (stereo not drawn) the value was 6.04%; for `CN(C)S(=O)(=O)c1cccc(NC(=O)c2cncc(Br)c2)c1`, -3.39%. Next, `CSc1ccc(CN2CCN(Cc3ccccc3)C(CCO)C2)cc1` (stereo not drawn): -56.8%; `O=C(NCc1ccco1)/C(=C\c1ccco1)NC(=O)c1cccs1`: -14.8%; `CCCCc1ccc(NC(=O)CSc2nc(=O)n(CCCN3CCOCC3)c3c2CCC3)cc1`: -64.5%.

For `CC1CC2(CC(C)(C(=O)CSc3nc4ccccc4s3)OC2=O)C(=O)O1` (stereo not drawn), the “hERG current change (%, negative = inhibition) at 10uM” value amounted to -1.16%. Next, `COc1ccc(CCNC(=O)CN2C(=O)COc3ccc(S(=O)(=O)N4CCOCC4)cc32)c(OC)c1`: -28.1%; `CCn1c(SCc2nc3ccccc3c(=O)[nH]2)nnc1-c1ccncc1`: -11.7%.

Take `COc1ccc(S(=O)(=O)Nc2ccc(S(=O)(=O)NCC3CCCO3)cc2)cc1` (stereo not drawn): the “hERG current change (%, negative = inhibition) at 10uM” value came out at 6.4%. Next, `CN1CCN(CC(=O)Nc2ccc(S(=O)(=O)N(C)C)cc2)CC1.O=C(O)C(=O)O`: 6.74%. For `OCC1(Cc2ccccc2F)CCCN(CCc2ccccc2)C1` (stereo not drawn) the value was -74.8%; for `Cc1ccccc1NC(=S)N1CCC(C(=O)c2ccc(F)cc2)CC1`, -45%; for `CC(C)NC(=O)c1cc(-c2ccco2)nn1-c1ccc(Cl)cc1`, -27.4%. As to `CCCCCCc1cc2cc(-c3nnc(-c4ccccc4)o3)c(=O)oc2cc1O`, the “hERG current change (%, negative = inhibition) at 10uM” value stood at 5.15%. For `Nc1c(Cl)cc(C(=O)c2c3ccc([N+](=O)[O-])cc3[n+]([O-])n2CCC[NH3+])cc1Cl.O=C([O-])C(F)(F)F` the value was -43.5%; for `CCOC(=O)/C=C/C(=O)OCC(=O)N1CCN(C(=O)c2ccco2)CC1`, 9.59%. For `c1ccc(CN(Cc2ccccc2)c2ncnc3c2nnn3Cc2ccccc2)cc1`, the “hERG current change (%, negative = inhibition) at 10uM” value is 7.63%. Next, `Cc1nc2ncnn2c(C)c1CCC(=O)Oc1ccccc1`: -5.02%; `CCOC(=O)c1c(CN2CCCCC2)n(C)c2cc(Br)c(O)c(CN(C)C)c12`: -19%; `CC1CC(C)CN(C(=O)c2cc(S(=O)(=O)N3CCCCC3)ccc2Cl)C1` (stereo not drawn): -37.7%. Next, `CCOC(=O)c1c(NC(=O)COc2ccccc2)sc2c1CC(C)(C)NC2(C)C`: 14.3%; `C=CCc1cccc2cc(C(=O)NC)c(=O)oc12`: -5.8%.

Consider `O=C(c1ccc2c(c1)N(Cc1ccc(F)cc1)CCS2)N1CCC2(CC1)OCCO2`, for which the “hERG current change (%, negative = inhibition) at 10uM” value is -57.1%.

Take `O=C(CCc1nnc2ccc(NCc3ccccc3)nn12)NC1CCCC1`: the “hERG current change (%, negative = inhibition) at 10uM” value was 11.1%. Turning to `CCCCCN(C(=O)CCC(=O)OCc1ccc(C(C)(C)C)cc1)c1c(N)n(CCCC)c(=O)[nH]c1=O`, the “hERG current change (%, negative = inhibition) at 10uM” value is -8.09%. On to `CCCCCNC(=O)c1cccc(S(=O)(=O)N2CC3(C)CC2CC(C)(C)C3)c1` (stereo not drawn), for which the “hERG current change (%, negative = inhibition) at 10uM” value is -1.24%.

Regarding `Nc1ccc(CCN2CCN(c3cccc(C(F)(F)F)c3)CC2)cc1`, the “hERG current change (%, negative = inhibition) at 10uM” value is -67.2%.

For `Cc1cccc(NC(=O)N2CCC(n3nnc4cc(C)ccc43)CC2)c1`, the “hERG current change (%, negative = inhibition) at 10uM” value is given as -62.9%. Next, `O=C(CCN1C(=O)COc2ccccc21)NCCCN1CCN(c2ccccc2F)CC1`: -42.7%; `O=c1c2ccccc2n2c(=S)[nH]nc2n1-c1ccccc1`: 38.4%; `CC(=O)Nc1sc2c(c1C(N)=O)CCCC2`: 22.8%. Next, `CCOc1cc(-c2nc3c(C)cccn3c2NCC2CCCO2)ccc1O.CNC.Cl` (stereo not drawn): -43.9%; `COc1ccccc1Cn1c(=O)c2ccccc2n2c(SCC(=O)N3CCCCC3)nnc12`: 15.2%; `O=C(O)c1cccc(N(CCO)CCO)c1`: -1.13%. Regarding `Cc1cccc(CC2CC(=O)N(c3ccc([N+](=O)[O-])cc3)C2=O)c1` (stereo not drawn), the “hERG current change (%, negative = inhibition) at 10uM” value was -53.3%. For `O=C(Nc1ccc(F)cc1)Nc1cc(S(=O)(=O)N2CCOCC2)ccc1N1CCCC1` the value was -97.4%; for `CCn1cc(SCC(=O)N2CCc3ccccc32)c2ccccc21`, -1.74%.

As for `CN(C)CCCN1C(=O)c2cccc3c(Br)ccc(c23)C1=O`, the “hERG current change (%, negative = inhibition) at 10uM” value is given as -66.4%. For the compound `Nc1c(Cl)c(Cl)nc(C(=O)OCC(=O)NCc2ccccc2)c1Cl`, the “hERG current change (%, negative = inhibition) at 10uM” value worked out at -18.2%.

In the case of `O=C(C[n+]1cnn(CC(=O)c2ccc(Cl)cc2Cl)c1)c1ccc([N+](=O)[O-])cc1.[Br-]`, the “hERG current change (%, negative = inhibition) at 10uM” value is reported as -73.3%. For `COc1ccc(C(CCN2CCN(c3ccccc3)CC2)c2c(OC)cc(OC)c3c(-c4ccccc4)cc(=O)oc23)cc1` (stereo not drawn) the value was -9.55%; for `CC(C)(CO)NCc1cccc(OCc2ccc(Cl)cc2)c1`, -30.8%. Next, `Cc1nc2ccc(NC(=O)CS(=O)(=O)c3ccc(F)cc3)cc2s1`: -7.44%. Regarding `CCCCOc1ccc(CSC(=N)N)cc1Cl.Cl`, the “hERG current change (%, negative = inhibition) at 10uM” value came out at -21.9%. For `Cc1c(N2C(=O)CS/C2=N\N=C\c2ccc(Cl)cc2)c(=O)n(-c2ccccc2)n1C` the value was -32.2%.

For `CCCN1CCN(c2nc(-c3cccs3)nc3ccccc23)CC1`, the “hERG current change (%, negative = inhibition) at 10uM” value was -68.6%. `CN(C1CCCC1)C1CCN(C(=O)CNC(=O)/C=C/c2cccc(C(F)(F)F)c2)CC1`: the “hERG current change (%, negative = inhibition) at 10uM” value was -62.6%. For the compound `O=C(C[n+]1ccc(C(=O)NCc2ccccc2)cc1)c1ccc(Cl)cc1.[Br-]`, the “hERG current change (%, negative = inhibition) at 10uM” value was -71.3%. For `O=C(NC1CCN(Cc2ccccc2)CC1)c1ccccc1` the value was -33.3%.
